In PubChem BioAssay (Tox21) one finds outcome, Potency and max activation data, which are given here for 8 compounds.

A number with no mark means an inactive call. Records with an inconclusive call do not appear. Activity calls are given as the source filed them. Unless noted, the call rests on the fitted dose curve; in most records, active means well fitted curve in the direction sought with a large enough effect in the repeat runs; inconclusive means weak or mixed curves; inactive means no such curve, though single readings can be large; an effect the other way counts as inactive or inconclusive.

The target in experiment [1] is Thyrotropin-releasing hormone receptor (Homo sapiens) (UniProt P34981). Nature of the experiment: qHTS assay to identify small molecule antagonists of the thyrotropin-releasing hormone receptor (TRHR) signaling pathway (AID 1346877; active means well fitted inhibition curve with a large enough effect in the repeat runs, not every such curve was filed as active; further: series mostly up to about 51 µM). Summed up: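 HEK293/TRHR cells, 18 h, 37 °C; Ca2+ dye 2 h; cpd 5 min RT; TRH 1 nM final; fluorescence read 3 min, 1 s intervals; 15 concs, triplicate.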

Experiment [2] has the same target. Nature of the experiment: qHTS assay to identify small molecule agonists of the thyrotropin-releasing hormone receptor (TRHR) signaling pathway (AID 1346891; calls by dose curve;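 further: HEK293 cells expressing TRHR with calcium dye readout; series mostly up to about 58 µM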). Summed up: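 HEK293/TRHR cells, 1500 per well, 18 h 37 °C; Ca dye 2 h 37 °C; pin-tool compound addition (agonist mode); kinetic fluorescence 3 min, 1 s reads; 15 concentrations, triplicate.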
Experiment [3] in a line: Human pregnane X receptor (PXR) small molecule agonists, qHTS cell viability counter screen (AID 1346977). Further: nearly all actives have a fitted effect of over 50% in size. The procedure, abridged:
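Fluorescence read-out (CellTiter-Fluor) of viability in PXR-Luc HepG2 cells, multiplexed with the luciferase agonist read. Compounds in DMSO added after 5hr plating; 24hr total exposure at 37C, 5% CO2.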

Experiment [4] is described as follows: Caspase-3/7 induction in HepG2 cells by small molecules, qHTS assay (AID 1346978). Further: nearly all actives have a fitted effect of over 15% in size. The procedure, abridged:
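Wild-type HepG2 cells (2,000/well) were settled 5 h at 37 C, 5% CO2, then exposed to compounds in DMSO for 17 h. Caspase-3/7 activity was read by luminescence 30 min after adding Caspase-Glo 3/7 reagent at room temperature.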

A short description of experiment [5]: Caspase-3/7 induction in CHO-K1 cells by small molecules, qHTS cell viability counter screen (AID 1346979). Further: nearly all actives have a fitted effect of over 35% in size. The procedure, abridged: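 CHO-K1 wt, 1,500 cells/well; 5hr pre-incubation 37C/5% CO2; compound pin transfer (DMSO); 16hr exposure; CellTiter-Fluor added, 1hr, fluorescence read.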
A short description of experiment [6]: Caspase-3/7 induction in CHO-K1 cells by small molecules, qHTS assay (AID 1346980). Further: nearly all actives have a fitted effect of over 15% in size. Summed up:
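Wild-type cells were seeded at 1,500 per well and settled 5 hr at 37 C, 5% CO2, then exposed to DMSO-dissolved compounds for 17 hr. Caspase-Glo 3/7 reagent was added, and luminescence was read after 30min at room temperature.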

The nature of experiment [7]: Caspase-3/7 induction in HepG2 cells by small molecules, qHTS cell viability counter screen (AID 1346981). Further: series mostly up to about 92 µM; nearly all actives have a fitted effect of over 30% in size. The procedure, abridged:
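Fluorescence read-out of live-cell protease activity (CellTiter-Fluor) after 1 hr with reagent. This was measured in the same wells as the caspase-3/7 luminescence, on HepG2 cells exposed to DMSO-dissolved compounds for 16 hr at 37 C.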

Experiment [8] addresses Nuclear receptor subfamily 1 group I member 2 (Rattus norvegicus) (UniProt Q9R1A7). The experiment in a line: Rat pregnane X receptor (rPXR) activation by small molecules, qHTS assay (AID 1346983). Further: nearly all actives have a fitted effect of over 20% in size. The note with it: rPXR luciferase reporter cells, One-Glo luminescence, 24 h; max activation: hits give high values. Summed up:
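Cell-based rPXR luciferase reporter assay, 2,000 cells per well, rested 5hr at 37 C before compound addition in DMSO, then 24 hr at 37 C. One-Glo reagent was added and luminescence read after 30 min at room temperature.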

The target of experiment [9] is Nuclear receptor subfamily 1 group I member 2 (Homo sapiens) (UniProt O75469). Nature of the experiment: CYP3A4 induction through human pregnane X receptor (PXR) by small molecules, qHTS assay (AID 1346984). Further: nearly all actives have a fitted effect of over 40% in size. The procedure, abridged: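 HepG2-derived DPX-2 line carrying PXR plus a CYP3A4-promoter luciferase reporter; cells plated 5 hr, compound-exposed 24 hr at 37C. CYP3A4 activity probed with 3uM (final) Luciferin-IPA for 3hr, then luciferase read after One-Glo.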

For experiment [10] the target is unchanged. The experiment in a line: Human pregnane X receptor (PXR) activation by small molecules, qHTS assay (AID 1346985). Further: nearly all actives have a fitted effect of over 40% in size. The procedure, abridged: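 DPX-2 cells (HepG2 co-transfected with a PXR response element and a CYP3A4-promoter luciferase construct) were seeded at 2,000 per well, rested 5 hr at 37C, then exposed to DMSO-dissolved compounds for 24 hr. Activation was read as luciferase luminescence.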

The target of experiment [11] is Cytochrome P450 2D6 (Homo sapiens) (UniProt P10635). Nature of the experiment: Cytochrome P450 Family 2 Subfamily D Member 6 (CYP2D6) small molecule antagonists: luciferase reporter qHTS assay (AID 1671196). Further: nearly all actives have a fitted effect of over 50% in size. Further: potency means the concentration at half of the fitted maximal effect. Summed up: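 Luminogenic proluciferin substrate, CYP2D6 enzyme; 10 min RT preincubation with compound, NADPH regeneration system added, 1 h RT. Stop/detection reagent, 20 min RT, luminescence read (RLU). Signal proportional to CYP activity.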

The target in experiment [12] is Cytochrome P450 2C9 (Homo sapiens) (UniProt P11712). Nature of the experiment: Cytochrome P450 Family 2 Subfamily C Member 9 (CYP2C9) small molecule antagonists: luciferase reporter qHTS assay (AID 1671198). Further: nearly all actives have a fitted effect of over 50% in size. Further: potency means the concentration at half of the fitted maximal effect. Summed up:
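CYP2C9 activity was measured with a P450-Glo proluciferin substrate. Enzyme–substrate mix was held with compound for 10 min at room temperature, then NADPH regeneration solution was added for 1 h at 37C. Luciferin product was read as luminescence.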

Experiment [13] deals with Cytochrome P450 1A2 (Homo sapiens) (UniProt P05177). Nature of the experiment: Cytochrome P450 Family 1 Subfamily A Member 2 (CYP1A2) small molecule antagonists: luciferase reporter qHTS assay (AID 1671199). Further: nearly all actives have a fitted effect of over 50% in size. Further: potency means the concentration at half of the fitted maximal effect. Summed up: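 Luminescence readout (relative luminescence units) after luciferin detection reagent, 20 min RT. Preceded by 1 h room-temperature CYP1A2 reaction with NADPH regeneration solution following 10 min compound preincubation with enzyme and proluciferin substrate. Furafylline positive control.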

Experiment [14] concerns the target Voltage-gated inwardly rectifying potassium channel KCNH2 (Homo sapiens) (UniProt Q12809). The experiment in a line: Human Ether-a-go-go-Related Gene (hERG) channel small molecule antagonists: fluorescence cell-based qHTS assay (AID 1671200). Summed up:
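Read-out: thallium influx as a surrogate for potassium, tracked as fluorescence (480 nm ex/540 nm em) every second for 2 min after Stimulus Buffer addition in dye-loaded hERG-U2OS cells.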

Experiment [15] has as its target Cytochrome P450 3A4 (Homo sapiens) (UniProt P08684). The experiment in a line: Cytochrome P450 Family 3 Subfamily A Member 4 (CYP3A4) small molecule antagonists: luciferase reporter qHTS assay (AID 1671201). Further: nearly all actives have a fitted effect of over 50% in size. Further: potency means the concentration at half of the fitted maximal effect. The procedure, abridged:
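Luminescent readout (RLU) proportional to CYP3A4 activity, from luciferin generated off a proluciferin substrate. Enzyme–substrate mix plus compound 10 min at room temp, NADPH regeneration 1 h, detection reagent 20 min.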

The target of experiment [16] is Nuclear receptor subfamily 1 group I member 2 (Homo sapiens) (UniProt O75469). Nature of the experiment: Human pregnane X receptor (PXR) small molecule agonists, qHTS assay (AID 1346982). Further: nearly all actives have a fitted effect of over 35% in size. Further: potency means the concentration at half of the fitted maximal effect. The procedure, abridged:
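HepG2 PXR-Luc reporter line, 5% charcoal-stripped FBS; 5 hr pre-incubation, compound (DMSO) 24 hr at 37 C/5% CO2; ONE-Glo 30 min RT; luminescence read-out.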

Experiment [17] addresses Cytochrome P450 2C19 (Homo sapiens) (UniProt P33261). The experiment in a line: Cytochrome P450 Family 2 Subfamily C Member 19 (CYP2C19) small molecule antagonists: luciferase reporter qHTS assay (AID 1671197). Further: nearly all actives have a fitted effect of over 65% in size. Further: potency means the concentration at half of the fitted maximal effect. The procedure, abridged: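 CYP2C19 P450-Glo, 1536-well qHTS. Cpd + enzyme/proluciferin substrate 10 min RT; + NADPH regen, 37C 1 h; stop with luciferin detection reagent, 20 min RT, luminescence (RLU). Pos ctrl ketoconazole.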
On the % scale 0 is the no-effect control and ±100 the full control effect.

Sequence of Cytochrome P450 2C19 (Homo sapiens) (P33261 whole entry, looked up): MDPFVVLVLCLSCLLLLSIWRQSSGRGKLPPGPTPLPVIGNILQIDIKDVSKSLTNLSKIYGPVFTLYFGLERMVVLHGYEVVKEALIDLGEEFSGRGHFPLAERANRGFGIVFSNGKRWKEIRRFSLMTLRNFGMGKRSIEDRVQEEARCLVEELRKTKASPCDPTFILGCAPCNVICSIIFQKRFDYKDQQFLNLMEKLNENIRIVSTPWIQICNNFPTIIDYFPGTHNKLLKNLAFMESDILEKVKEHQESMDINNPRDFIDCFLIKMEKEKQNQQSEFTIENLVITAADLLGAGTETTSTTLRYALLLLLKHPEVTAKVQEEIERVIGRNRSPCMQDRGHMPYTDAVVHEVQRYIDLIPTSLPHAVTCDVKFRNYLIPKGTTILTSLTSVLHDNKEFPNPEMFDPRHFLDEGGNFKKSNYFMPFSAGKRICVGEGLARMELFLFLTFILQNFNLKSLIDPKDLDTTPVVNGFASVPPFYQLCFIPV
Sequence of Cytochrome P450 2D6 (Homo sapiens) (P10635 whole entry, looked up): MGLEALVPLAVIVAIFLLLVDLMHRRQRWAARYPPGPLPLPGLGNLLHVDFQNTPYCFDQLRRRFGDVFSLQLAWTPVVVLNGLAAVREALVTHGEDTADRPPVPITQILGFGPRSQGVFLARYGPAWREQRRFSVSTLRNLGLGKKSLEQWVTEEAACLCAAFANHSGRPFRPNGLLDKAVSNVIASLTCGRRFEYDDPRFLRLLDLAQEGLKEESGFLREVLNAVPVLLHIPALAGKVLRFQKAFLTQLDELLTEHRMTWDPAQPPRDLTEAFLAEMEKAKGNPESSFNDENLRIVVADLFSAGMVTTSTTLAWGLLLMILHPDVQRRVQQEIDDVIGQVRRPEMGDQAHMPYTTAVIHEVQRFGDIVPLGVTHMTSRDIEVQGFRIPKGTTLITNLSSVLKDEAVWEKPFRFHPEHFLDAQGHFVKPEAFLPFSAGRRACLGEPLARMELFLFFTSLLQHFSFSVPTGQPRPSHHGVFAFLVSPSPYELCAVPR
Sequence of Cytochrome P450 1A2 (Homo sapiens) (P05177 whole entry, looked up): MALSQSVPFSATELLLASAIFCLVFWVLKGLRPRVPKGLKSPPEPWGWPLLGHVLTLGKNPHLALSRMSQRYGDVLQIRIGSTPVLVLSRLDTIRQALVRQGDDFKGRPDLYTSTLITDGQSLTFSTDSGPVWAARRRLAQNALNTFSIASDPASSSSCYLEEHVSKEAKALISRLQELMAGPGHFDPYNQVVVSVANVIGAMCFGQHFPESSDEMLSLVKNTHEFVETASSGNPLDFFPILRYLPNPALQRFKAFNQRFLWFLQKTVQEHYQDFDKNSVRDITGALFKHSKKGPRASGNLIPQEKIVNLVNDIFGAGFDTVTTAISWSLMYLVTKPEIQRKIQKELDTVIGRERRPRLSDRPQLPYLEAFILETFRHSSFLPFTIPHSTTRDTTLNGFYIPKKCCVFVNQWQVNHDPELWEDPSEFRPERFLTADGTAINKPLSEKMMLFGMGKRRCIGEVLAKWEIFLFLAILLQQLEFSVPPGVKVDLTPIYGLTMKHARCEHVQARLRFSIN
Sequence of Voltage-gated inwardly rectifying potassium channel KCNH2 (Homo sapiens) (Q12809 whole entry, looked up): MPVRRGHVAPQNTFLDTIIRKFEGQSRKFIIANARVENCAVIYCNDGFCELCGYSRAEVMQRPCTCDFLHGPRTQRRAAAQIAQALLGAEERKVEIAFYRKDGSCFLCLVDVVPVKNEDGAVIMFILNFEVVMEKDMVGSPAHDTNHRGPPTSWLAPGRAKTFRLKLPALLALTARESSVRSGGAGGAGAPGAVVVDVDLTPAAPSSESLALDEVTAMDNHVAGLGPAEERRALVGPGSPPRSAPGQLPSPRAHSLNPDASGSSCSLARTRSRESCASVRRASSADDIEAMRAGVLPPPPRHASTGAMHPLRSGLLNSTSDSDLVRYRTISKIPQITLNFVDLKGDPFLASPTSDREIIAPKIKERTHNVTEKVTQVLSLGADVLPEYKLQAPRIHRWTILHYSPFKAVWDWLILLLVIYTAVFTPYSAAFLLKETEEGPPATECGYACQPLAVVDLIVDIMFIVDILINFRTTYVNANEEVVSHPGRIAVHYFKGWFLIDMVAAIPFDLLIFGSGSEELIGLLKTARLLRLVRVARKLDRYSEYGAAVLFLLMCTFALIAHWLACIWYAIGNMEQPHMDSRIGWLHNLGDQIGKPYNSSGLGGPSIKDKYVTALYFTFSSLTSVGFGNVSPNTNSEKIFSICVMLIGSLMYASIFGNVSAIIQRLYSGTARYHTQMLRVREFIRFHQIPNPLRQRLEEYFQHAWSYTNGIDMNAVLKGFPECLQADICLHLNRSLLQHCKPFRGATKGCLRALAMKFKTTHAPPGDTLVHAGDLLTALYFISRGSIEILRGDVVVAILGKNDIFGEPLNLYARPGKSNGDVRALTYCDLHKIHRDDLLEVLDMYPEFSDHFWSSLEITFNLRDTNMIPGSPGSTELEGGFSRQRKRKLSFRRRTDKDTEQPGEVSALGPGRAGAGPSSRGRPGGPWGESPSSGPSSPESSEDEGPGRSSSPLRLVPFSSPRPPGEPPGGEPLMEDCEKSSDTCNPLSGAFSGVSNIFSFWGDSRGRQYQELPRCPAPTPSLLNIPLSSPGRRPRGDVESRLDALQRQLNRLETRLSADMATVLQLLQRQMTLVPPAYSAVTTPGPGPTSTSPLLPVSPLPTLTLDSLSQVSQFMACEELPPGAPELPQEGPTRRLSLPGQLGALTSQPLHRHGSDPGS
Sequence of Nuclear receptor subfamily 1 group I member 2 (Homo sapiens) (O75469 whole entry, looked up): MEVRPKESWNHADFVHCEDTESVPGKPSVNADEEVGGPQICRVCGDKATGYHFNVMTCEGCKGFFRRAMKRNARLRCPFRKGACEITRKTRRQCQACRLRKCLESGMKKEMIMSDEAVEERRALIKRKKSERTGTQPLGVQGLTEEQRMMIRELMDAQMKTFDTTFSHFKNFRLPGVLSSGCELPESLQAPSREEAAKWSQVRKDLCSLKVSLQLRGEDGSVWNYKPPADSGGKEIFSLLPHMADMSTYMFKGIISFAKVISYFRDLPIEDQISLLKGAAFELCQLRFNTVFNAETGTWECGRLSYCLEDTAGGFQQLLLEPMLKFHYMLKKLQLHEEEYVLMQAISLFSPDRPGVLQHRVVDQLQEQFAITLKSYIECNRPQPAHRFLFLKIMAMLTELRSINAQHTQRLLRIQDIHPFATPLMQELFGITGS
Sequence of Cytochrome P450 2C9 (Homo sapiens) (P11712 whole entry, looked up): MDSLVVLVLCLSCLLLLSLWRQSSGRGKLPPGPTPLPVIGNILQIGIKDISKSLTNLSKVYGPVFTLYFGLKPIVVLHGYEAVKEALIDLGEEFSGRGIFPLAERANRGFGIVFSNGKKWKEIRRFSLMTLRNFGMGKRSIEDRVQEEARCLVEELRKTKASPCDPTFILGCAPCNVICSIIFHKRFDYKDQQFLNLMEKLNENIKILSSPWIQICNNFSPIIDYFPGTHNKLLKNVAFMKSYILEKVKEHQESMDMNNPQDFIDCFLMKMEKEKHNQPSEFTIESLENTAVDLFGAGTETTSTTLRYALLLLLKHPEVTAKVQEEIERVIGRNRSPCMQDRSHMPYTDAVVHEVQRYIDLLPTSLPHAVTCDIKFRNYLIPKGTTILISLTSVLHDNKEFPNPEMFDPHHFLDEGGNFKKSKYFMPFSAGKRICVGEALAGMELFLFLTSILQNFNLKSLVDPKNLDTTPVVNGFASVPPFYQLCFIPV
Sequence of Nuclear receptor subfamily 1 group I member 2 (Rattus norvegicus) (Q9R1A7 whole entry, looked up): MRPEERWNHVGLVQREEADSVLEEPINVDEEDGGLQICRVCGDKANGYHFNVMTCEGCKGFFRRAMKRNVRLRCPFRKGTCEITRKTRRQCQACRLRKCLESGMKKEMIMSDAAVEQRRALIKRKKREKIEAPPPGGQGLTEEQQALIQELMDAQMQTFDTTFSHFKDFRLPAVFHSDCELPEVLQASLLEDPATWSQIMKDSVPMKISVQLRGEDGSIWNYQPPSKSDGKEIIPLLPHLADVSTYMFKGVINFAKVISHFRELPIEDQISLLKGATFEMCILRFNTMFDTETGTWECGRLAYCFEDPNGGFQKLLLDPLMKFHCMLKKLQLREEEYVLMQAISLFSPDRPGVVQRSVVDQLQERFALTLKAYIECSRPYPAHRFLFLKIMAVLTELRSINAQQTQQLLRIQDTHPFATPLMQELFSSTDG
Sequence of Thyrotropin-releasing hormone receptor (Homo sapiens) (P34981 whole entry, looked up): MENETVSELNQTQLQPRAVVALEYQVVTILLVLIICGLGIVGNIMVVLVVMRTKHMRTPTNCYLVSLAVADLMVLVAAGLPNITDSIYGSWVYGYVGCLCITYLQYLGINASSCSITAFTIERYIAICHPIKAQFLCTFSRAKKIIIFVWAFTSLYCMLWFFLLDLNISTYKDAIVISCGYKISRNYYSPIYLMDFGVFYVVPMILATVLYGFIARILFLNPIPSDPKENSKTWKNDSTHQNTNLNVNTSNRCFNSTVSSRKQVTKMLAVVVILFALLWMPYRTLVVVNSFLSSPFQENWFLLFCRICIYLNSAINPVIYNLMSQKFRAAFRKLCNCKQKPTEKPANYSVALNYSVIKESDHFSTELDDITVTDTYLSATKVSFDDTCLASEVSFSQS
Sequence of Cytochrome P450 3A4 (Homo sapiens) (P08684 whole entry, looked up): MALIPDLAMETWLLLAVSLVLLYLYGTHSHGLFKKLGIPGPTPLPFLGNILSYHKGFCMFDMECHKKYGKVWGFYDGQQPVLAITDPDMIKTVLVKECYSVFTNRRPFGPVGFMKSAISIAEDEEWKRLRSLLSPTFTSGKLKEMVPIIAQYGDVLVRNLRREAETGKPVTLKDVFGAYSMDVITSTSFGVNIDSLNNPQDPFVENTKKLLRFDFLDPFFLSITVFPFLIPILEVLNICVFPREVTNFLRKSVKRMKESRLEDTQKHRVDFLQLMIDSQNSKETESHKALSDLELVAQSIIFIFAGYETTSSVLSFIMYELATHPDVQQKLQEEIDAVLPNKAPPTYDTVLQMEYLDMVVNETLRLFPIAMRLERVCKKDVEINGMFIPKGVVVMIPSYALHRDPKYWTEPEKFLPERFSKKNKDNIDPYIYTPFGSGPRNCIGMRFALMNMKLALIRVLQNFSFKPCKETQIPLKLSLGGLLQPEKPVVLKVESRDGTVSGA

Regarding `O=C(OOC(=O)c1ccccc1)c1ccccc1`, the call in experiment [1], in experiment [3], in [4], in experiment [6], in experiment [7] and in experiment [9] was inactive. Besides, the compound was called inactive in [10]. Moreover, the Potency result in [2], in experiment [5], in experiment [11], in experiment [12], in experiment [13] and in [14] was “inactive” in each case. The Potency result in experiment [15] was “inactive”. Also, the max activation in experiment [8] was -2.52%.
For `CCO[Si](CC(C)C)(OCC)OCC`, the outcome in [1], in experiment [3], in [4], in [6] and in experiment [7] was inactive. The Potency result in [2], in experiment [5] and in [14] was “inactive” in each case. For the same compound, the Potency is 9.69 µM (active) in experiment [16], 44.8 µM (active) in experiment [11] and 39.9 µM (active) in experiment [12].
Regarding `O=C(O)Cc1c(Cl)ccc(Cl)c1Cl`, the call in experiment [1], in experiment [3], in [4], in [6] and in experiment [7] was inactive. Further, the Potency entry in [2], in experiment [16], in [11] and in experiment [14] was “inactive” each time. Moreover, the results for the Potency in experiment [17] and in [15] were 15.9 µM (active) and 12.6 µM (active), respectively.
For `CCCCN=C(N)N=C(N)N`, the call in experiment [3], in [4], in experiment [6], in experiment [7], in [9] and in experiment [10] was inactive. For the same compound, the Potency entry in experiment [5], in experiment [16], in experiment [17], in experiment [12], in [14] and in [15] was “inactive” in each case. For the same compound, the max activation in experiment [8] is -2.74%.
With `C/C=C(\C)C(=O)OC/C=C(\C)CCC=C(C)C`, the compound was called inactive in [3], in [4], in [6] and in experiment [7]. Moreover, the Potency result in experiment [5], in [16], in experiment [11], in [17], in experiment [14] and in [15] was “inactive” in each case.
Take `CCCC(=O)CC`: the outcome in [1], in [3], in experiment [4], in experiment [6] and in [7] was inactive. The Potency entry in experiment [2], in experiment [5], in experiment [16], in [11], in experiment [12] and in experiment [14] was “inactive” throughout. In addition, in experiment [15], the Potency entry is “inactive”. Further, the Potency in experiment [17] was 41.2 µM (active); in [13], 20.6 µM (active).
`Nc1ccc(C(=O)NCC(=O)O)cc1`: the compound was called inactive in [3], in experiment [4], in [6], in experiment [7], in experiment [9] and in experiment [10]. Also, the Potency entry in [5], in experiment [16], in experiment [17], in experiment [12], in experiment [13] and in experiment [14] was “inactive” each time. For the same compound, in experiment [15], the Potency result is “inactive”. Also, in [8], the max activation was -2.15%.
As for `C[n+]1ccccc1/C=N/O`, the result in experiment [1], in experiment [3], in [6], in experiment [7], in experiment [9] and in [10] was inactive. Moreover, the Potency result in experiment [2], in [5], in [11], in [17], in experiment [12] and in [13] was “inactive” each time. The Potency result in [14] was “inactive”. For the same compound, the max activation in experiment [8] was -0.461%.
